Results on 16 compounds are retold here after PubChem BioAssay (NCATS).

The nature of assay [1]: Cell Viability - BJ (AID 421; calls by dose curve;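 also: potency is read from the fitted curve at half-maximal effect; cells exposed to compound for 40 hours at 37 °C before readout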). Particulars: BJ fibroblast viability, qHTS. The procedure, abridged: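 Cytotoxicity in human BJ foreskin fibroblasts is scored as loss of cellular ATP after a 40-hour exposure, measured by luciferase luminescence. Controls are DMSO and 100 uM tamoxifen.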
A short description of assay [2]: Cell Viability - Jurkat (AID 426;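 active = dose-dependent loss of cell ATP signal giving a full or clear fitted curve, ranked by lower potency value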; also: potency is read from the fitted curve at half-maximal effect). Particulars: qHTS. The procedure, abridged:
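Seed 5000 Jurkat E6-1 cells/well; add compound; incubate 40 hr at 37 °C; add CellTiter-Glo; wait 20 min at room temperature; read luminescence. Fit concentration-response with Hill equation for AC50.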

Assay [3] in a line: Cell Viability - Hek293 (AID 427;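 active = compounds whose dose-response curve shows a full or clear partial loss of cell viability, called from curve shape rather than a numeric limit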;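 also: potency is read from the fitted curve at half-maximal effect; cells exposed to compound for 40 hours at 37 °C before reading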). Particulars: qHTS. The procedure, abridged:
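qHTS, human embryonic kidney (adenovirus-transformed) cells; 40 hr cpd, 37 °C; CellTiter-Glo ATP luminescence. Norm: DMSO = 0, 100 uM tamoxifen = 100% inhibition. Hill-fit AC50.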

The nature of assay [4]: Cell Viability - HepG2 (AID 433; calls by dose curve;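 also: potency is read from the fitted curve at half-maximal effect; potency for ATP loss meaning cytotoxicity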). The following applies: qHTS. A digest of the protocol: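 Cytotoxicity read as ATP loss (CellTiter-Glo luminescence) after 40 hr compound exposure of HepG2, 1500 cells/well, 37 °C. AC50 by Hill equation; 0% set by DMSO, 100% inhibition by 100 uM tamoxifen.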
Assay [5] in a line: Cell Viability - MRC5 (AID 434; calls by dose curve;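 also: potency is read from the fitted curve at half-maximal effect; potency reflects cytotoxicity seen as loss of intracellular ATP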). Particulars: MRC5 lung fibroblast viability, qHTS. The procedure, abridged:
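MRC5 normal human lung fibroblasts, 1500 cells/well, exposed to compound for 40 hr at 37 C. Cellular ATP was read by CellTiter-Glo luminescence; data normalized to DMSO and 100 uM tamoxifen, with AC50 from Hill fits.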

The nature of assay [6]: Cell Viability - SK-N-SH (AID 435; calls by dose curve; also: potency is read from the fitted curve at half-maximal effect). The following applies: SK-N-SH neuroblastoma cell viability qHTS. A digest of the protocol:
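qHTS cytotoxicity: CellTiter-Glo ATP luminescence after 40 h compound exposure of human neuroblastoma SK-N-SH cells at 37 °C. AC50 derived by Hill-equation fitting, with DMSO as basal and 100 uM tamoxifen as full inhibition.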

Assay [7] addresses Mitogen-activated protein kinase 10 (Mus musculus) (UniProt Q61831). The assay is described as follows: JNK3 AlphaScreen Assay (AID 530; active = well fitted curve in either direction with a large enough effect, not every such curve was filed as active;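 also: kinase came from lysate of stimulated human HepG2 cells; signal reports phosphorylation of biotinylated GST-cJun 1-79 at Ser73 with 10 µM ATP; % is scaled to controls: 0 for no effect and ±100 for the full control effect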). Particulars: JNK3 lysate, c-Jun phosphorylation; series mostly up to 57.1 µM. A digest of the protocol:
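qHTS format: compounds tested as titrations against IL-1beta/TNF-alpha-activated HepG2 lysate JNK3 with biotin-GST-cJun substrate and 10 uM ATP at room temperature. Loss of anti-phospho-cJun AlphaScreen signal indicates inhibition.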

Assay [8] can be described thus: Cell Viability - N2a (AID 540). Also: nearly all actives have a fitted effect of over 45% in size. Also: potency is read from the fitted curve at half-maximal effect.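 As to activity change, negative = cytotoxicity: plate controls were DMSO alone for no effect and tamoxifen control for full effect.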 Particulars: N2a mouse neuroblastoma cell viability; activity change, negative = cytotoxicity: at 92.2 µM (top of the series). The procedure, abridged: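 First, 1500 N2a cells per well incubate 5 hr at 37 °C; next, compounds are added and incubated 40 hr at 37 °C; finally CellTiter-Glo is added and luminescence read after 20 min, with AC50 derived by Hill modeling.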

Assay [9] in a line: Cell Viability - NIH 3T3 (AID 541). Also: nearly all actives have a fitted effect of over 25% in size. Also: potency is read from the fitted curve at half-maximal effect.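 As to activity change, negative = cytotoxicity: plate controls were DMSO alone for no effect and tamoxifen positive control for full effect.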 The following applies: NIH 3T3 cell viability, qHTS; series mostly up to 92.2 µM. A digest of the protocol:
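AC50 values reflect concentration-dependent loss of intracellular ATP in NIH 3T3 cells after 40 hr treatment in complete culture medium, quantified by luciferase-based luminescence.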

Assay [10] is described as follows: Cell Viability - HUV-EC-C (AID 542). Also: nearly all actives have a fitted effect of over 35% in size. Also: potency is read from the fitted curve at half-maximal effect. As to activity change, negative = cytotoxicity: % is scaled to controls: 0 for no effect and ±100 for the full control effect. Particulars: HUV-EC-C endothelial cell viability, qHTS; series mostly up to 92.2 µM. A digest of the protocol: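 Decrease in cellular ATP, quantified by luciferase luminescence, reflects toxicity in normal human vascular endothelial HUV-EC-C cells given compound for 40 hr in complete culture medium. Values are AC50s from concentration-response curves.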

Assay [11] is described as follows: Cell Viability - H-4-II-E (AID 543). Also: nearly all actives have a fitted effect of over 35% in size. Also: potency is read from the fitted curve at half-maximal effect. The following applies: H-4-II-E rat hepatoma viability; series mostly up to 92.2 µM. A digest of the protocol:
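Here, cytotoxicity is measured in the rat hepatoma line H-4-II-E as loss of intracellular ATP after 40 hr compound treatment, detected by luciferase luminescence.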

A short description of assay [12]: Cell Viability - SH-SY5Y (AID 544). Also: nearly all actives have a fitted effect of over 55% in size. Also: potency is read from the fitted curve at half-maximal effect. The following applies: SH-SY5Y neuroblastoma cell viability; series mostly up to 92.2 µM. The procedure, abridged: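 Cytotoxicity is scored as a concentration-dependent fall in intracellular ATP in human SH-SY5Y cells treated 40 hr in complete culture medium. Potency is expressed as AC50 from a Hill equation fit.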
Assay [13] in a line: Cell Viability - Renal Proximal Tubule (AID 545). Also: nearly all actives have a fitted effect of over 40% in size. Also: potency is read from the fitted curve at half-maximal effect.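 As to activity change, negative = cytotoxicity: 0% = DMSO only and -100% = 100 µM tamoxifen.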 The following applies: renal proximal tubule cells viability; series mostly up to 91.7 µM. A digest of the protocol:
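Viability taken as intracellular ATP (CellTiter-Glo luminescence) after 40 hr, 37 °C compound treatment of primary proximal tubule cells from rat kidney, 1000 cells/well; Hill-equation fits of qHTS concentration-response data gave AC50.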

Assay [14] is described as follows: Cell Viability - Mesenchymal (AID 546).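 Also: cells exposed to compound for 40 hours before reading.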 Also: potency is read from the fitted curve at half-maximal effect.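 As to activity change, negative = cytotoxicity: 0% = DMSO only and -100% = 100 µM tamoxifen.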 Particulars: mesenchymal cells viability, qHTS; series mostly up to 91.7 µM. A digest of the protocol:
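Human kidney mesenchymal cells from normal renal glomeruli, 1000 cells/well, rested 5 hr at 37 °C, then treated 40 hr at 37 °C in complete medium. Cellular ATP read by CellTiter-Glo luminescence; AC50 from Hill-equation fits.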

Assay [15] has as its target Glucocorticoid receptor (Homo sapiens) (UniProt P04150). The assay is described as follows: GR-GFP Redistribution (AID 450;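 active = compounds whose dose series gives a full or clear partial fitted curve of increased nuclear translocation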; also: potency is read from the fitted curve at half-maximal effect). Particulars: U2OS GR-GFP nuclear translocation, laser cytometry, 2 h.
Assay [16] shares this target. Nature of the assay: GR-EFC Redistribution (AID 451; calls by dose curve; also: potency is read from the fitted curve at half-maximal effect). The following applies: CHO-K1 GR-EFC translocation, beta-gal luminescence, 2 h. The procedure, abridged: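 CHO-K1 cells expressing nuclear EA and GR-ED fragments of b-gal; compounds titrated up to 46 uM final, 2 h at 37 C. GR nuclear translocation read as complemented b-gal luminescence after 1 h RT detection.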

For assay [17], the target named is Cytochrome P450 1A2 (Homo sapiens) (UniProt P05177). The assay is described as follows: p450-cyp1a2 (AID 410; calls by dose curve; also: potency is read from the fitted curve at half-maximal effect). The following applies: recombinant CYP1A2, luciferin-ME demethylation, luminescence; series mostly up to 57 µM. The procedure, abridged:
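Inhibition was calculated relative to 57 uM furafylline (full inhibition). The reaction used human CYP1A2 at 20nM with Luciferin-ME at its Km, 100uM, driven by an NADPH-regenerating system for 60 min at room temperature.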

Values joined by “and” are separate entries in the source; they are usually repeats but may differ in a detail not shown here. Identical values can stand only once. Results filed as inconclusive are left out. A structure can be active in one record and inactive in another. Active and inactive are the calls of the source. Unless noted, calls follow the shape of the dose curve; as a rule, active = well fitted curve in the direction sought with a large enough effect; inconclusive = small, poorly fitted or top-dose-only effect, or another doubt; inactive = no such curve, though single readings can be large; an effect the other way counts as inactive or inconclusive.

Glucocorticoid receptor (Homo sapiens), sequence (P04150 whole entry, looked up, the tested form may be a part): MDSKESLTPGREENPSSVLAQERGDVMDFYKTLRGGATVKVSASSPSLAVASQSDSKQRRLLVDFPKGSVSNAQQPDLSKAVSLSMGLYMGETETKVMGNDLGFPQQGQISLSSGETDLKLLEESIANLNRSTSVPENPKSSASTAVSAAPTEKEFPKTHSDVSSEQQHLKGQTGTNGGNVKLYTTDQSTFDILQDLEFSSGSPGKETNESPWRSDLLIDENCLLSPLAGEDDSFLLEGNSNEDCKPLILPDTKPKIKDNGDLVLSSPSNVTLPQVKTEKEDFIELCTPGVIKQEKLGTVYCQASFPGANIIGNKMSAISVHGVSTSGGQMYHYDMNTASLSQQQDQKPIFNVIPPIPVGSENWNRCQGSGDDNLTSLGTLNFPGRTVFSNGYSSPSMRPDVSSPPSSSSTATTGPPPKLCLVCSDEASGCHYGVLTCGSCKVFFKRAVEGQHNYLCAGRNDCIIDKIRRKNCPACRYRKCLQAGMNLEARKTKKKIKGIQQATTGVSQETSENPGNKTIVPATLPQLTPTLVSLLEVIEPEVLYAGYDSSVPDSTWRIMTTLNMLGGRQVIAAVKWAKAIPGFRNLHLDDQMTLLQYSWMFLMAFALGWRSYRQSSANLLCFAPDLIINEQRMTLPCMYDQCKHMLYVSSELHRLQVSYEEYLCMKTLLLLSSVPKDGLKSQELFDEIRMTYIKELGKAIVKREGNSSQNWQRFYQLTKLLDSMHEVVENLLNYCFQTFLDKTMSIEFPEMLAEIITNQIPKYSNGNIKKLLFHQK
Cytochrome P450 1A2 (Homo sapiens), sequence (P05177 whole entry, looked up): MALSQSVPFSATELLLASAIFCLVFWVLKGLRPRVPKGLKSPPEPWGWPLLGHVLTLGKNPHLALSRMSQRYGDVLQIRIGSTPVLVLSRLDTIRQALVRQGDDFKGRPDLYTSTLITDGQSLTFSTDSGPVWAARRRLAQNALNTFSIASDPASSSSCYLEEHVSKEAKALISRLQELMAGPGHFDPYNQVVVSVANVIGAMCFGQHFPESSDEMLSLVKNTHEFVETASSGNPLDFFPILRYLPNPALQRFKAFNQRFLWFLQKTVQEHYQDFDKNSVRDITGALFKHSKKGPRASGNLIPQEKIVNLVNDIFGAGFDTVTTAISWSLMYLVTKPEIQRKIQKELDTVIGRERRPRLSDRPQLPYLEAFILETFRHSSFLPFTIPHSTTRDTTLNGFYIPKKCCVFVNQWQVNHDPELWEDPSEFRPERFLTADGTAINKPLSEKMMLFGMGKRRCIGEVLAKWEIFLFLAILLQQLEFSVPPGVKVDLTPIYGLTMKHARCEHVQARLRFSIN

Take `CCCCCCCCc1ccc(O)cc1`: the Potency in assay [1], in assay [2], in assay [3], in assay [4], in assay [5] and in [6] was > 92 µM (inactive) throughout. For the same compound, in assay [7], the result was inactive. In assay [8], the activity change, negative = cytotoxicity was -16.1% (inactive). Besides, the Potency entry in assay [9], in assay [10], in [11], in assay [12], in assay [13] and in assay [14] was “inactive” in each case.

For `C[C@@H](N)Cc1cnc[nH]1`, the Potency in assay [15] and in assay [16] was > 46 µM (inactive) each time. In addition, in [7], the outcome was inactive.

With `CCOCCOC(C)=O`, the Potency in [1], in assay [2], in [3], in assay [4], in [5] and in assay [6] was > 92 µM (inactive) in each case. Also, the compound was classed as inactive in assay [7]. Moreover, in [8], the activity change, negative = cytotoxicity was -15.1% (inactive). Besides, the Potency entry in [9], in assay [10], in [11], in [12], in assay [13] and in assay [14] was “inactive” each time.

For the compound `CC(C)(O)C(=O)Nc1ccc([N+](=O)[O-])c(C(F)(F)F)c1`, the Potency in assay [1], in assay [2], in [3], in assay [4], in assay [5] and in [6] was > 92 µM (inactive) throughout. Further, the compound was classed as inactive in assay [7]. In addition, the activity change, negative = cytotoxicity in assay [8] is -95.6% (active). The Potency entry in assay [10], in assay [12], in assay [13] and in [14] was “inactive” each time.

As to `CCCN1CCO[C@@H]2c3cc(O)ccc3OC[C@@H]21`, the Potency in [16] is > 46 µM (inactive). For the same compound, the call in [7] was inactive.

With `Cc1nc(-c2ccc(-c3ccc(C(=O)N4CCc5cc6c(cc54)C4(CCN(C)CC4)CO6)cc3)c(C)c2)no1`, the Potency entry in assay [17] was “inactive and 39.8 µM (active)”; in assay [15], > 46 µM (inactive); in assay [16], > 46 µM (inactive). The call in [7] was inactive.

Turning to `Nc1ccc(Sc2ccc(N)cc2)cc1`, the Potency in assay [1], in [2], in assay [3], in [4], in [5] and in [6] was > 92 µM (inactive) in each case. The compound was classed as inactive in [7]. In addition, in assay [8], the activity change, negative = cytotoxicity was -14% (inactive). The Potency entry in assay [9], in [10], in [12], in assay [13] and in assay [14] was “inactive” throughout.

Turning to `Nc1ccc(Cl)cc1N`, the Potency in [1] is > 92 µM (inactive); in assay [2] it was 4.05 µM (active); in assay [3], > 92 µM (inactive); in assay [5], > 92 µM (inactive); in assay [9] it was 631 nM (active). Further, the compound was called inactive in assay [7]. The Potency entry in assay [10], in [11], in [13] and in assay [14] was “inactive” each time.

In the case of `COC(C)(C)CCCC(C)C/C=C/C(C)=C/C(=O)OC(C)C` (stereo unspecified), the Potency in assay [1], in [2], in assay [3], in assay [4], in [5] and in assay [6] was > 92 µM (inactive) each time. Besides, the call in assay [7] was inactive. For the same compound, the activity change, negative = cytotoxicity in assay [8] is -12% (inactive). In addition, the Potency entry in assay [9], in [10], in assay [11], in [12], in assay [13] and in assay [14] was “inactive” each time.

On to `C1CCC(NC2CCCCC2)CC1`, for which the Potency in assay [1], in assay [2], in assay [3], in assay [4], in [5] and in assay [6] was > 92 µM (inactive) each time. The result in assay [7] was inactive. Moreover, the activity change, negative = cytotoxicity in assay [8] was 3.55% (inactive) and 8.48% (inactive). Also, the Potency result in [9], in [10], in assay [11], in assay [12], in assay [13] and in assay [14] was “inactive” in each case.

As to `CCCCC(CC)COC(=O)c1ccccc1C(=O)OCC(CC)CCCC` (stereo unspecified), the Potency in assay [1], in assay [2], in assay [3], in assay [4], in [5] and in [6] was > 92 µM (inactive) each time. Further, in [8], the activity change, negative = cytotoxicity was -29.3% (inactive). For the same compound, the Potency entry in assay [10], in assay [11], in assay [12], in assay [13] and in assay [14] was “inactive” each time.

Take `CN(C)NC(=O)CCC(=O)O`: the Potency in [1], in assay [2], in assay [3], in assay [4], in assay [5] and in [6] was > 92 µM (inactive) throughout. Moreover, the result in [7] was inactive. For the same compound, the activity change, negative = cytotoxicity in assay [8] is -4.24% (inactive). Moreover, the Potency entry in assay [9], in assay [10], in assay [11], in assay [12], in assay [13] and in assay [14] was “inactive” each time.

For `CC(=O)[O][Hg][c]1ccccc1`, the Potency was 5.56 µM (active) in [1]; 0.47 µM (active) in assay [2]; 2.24 µM (active) in [3]; 25.1 µM (active) in assay [4]; 10.9 µM (active) in [5]; 2.17 µM (active) in [6]. The Potency in [8] is 10 µM (active); in assay [9], 63.1 nM (active); in assay [10], 1.26 µM (active); in assay [11] it was 2 µM (active); in assay [12], 126 nM (active); in [13] it was 631 nM (active). Besides, the Potency in assay [14] was 2 µM (active). For the same compound, the result in assay [7] was inactive.

As for `C=CC(=O)NCNC(=O)C=C`, the Potency in assay [1], in assay [2], in [3], in assay [4], in [5] and in assay [6] was > 92 µM (inactive) throughout. In addition, in assay [7], the call was inactive. For the same compound, in assay [8], the activity change, negative = cytotoxicity was 2.37% (inactive). For the same compound, the Potency result in assay [9], in [10], in assay [11], in assay [12], in assay [13] and in assay [14] was “inactive” each time.

For the compound `CCOC(=O)c1cncn1[C@H](C)c1ccccc1`, the Potency in assay [15] and in [16] was > 46 µM (inactive) each time. The result in [7] was inactive.

In the case of `O=C(O)C(Cl)Cl`, the Potency in assay [1], in [2], in assay [3], in [4], in [5] and in assay [6] was > 92 µM (inactive) each time. The compound was called inactive in [7]. In addition, in [8], the activity change, negative = cytotoxicity was 2.37% (inactive). Further, the Potency entry in [9], in assay [10], in assay [11], in assay [12], in assay [13] and in assay [14] was “inactive” each time.
